Bioassay records from PubChem.
Measles CPE = protection of cells from measles virus | Measles virus-infected cells, CPE protection, absorbance | protection (pct of control), % at 4 µM | 140,000 tested, 1.5% active; in the data active = protection mostly above about 24%, no sharp cut-off; inactive = mostly below about 26%
CYP2C19 act = cytochrome P450 2C19 (human) activation | activation factor at 5 µM | 96,000 tested, under 10 active | AID 1025 | recombinant CYP2C19, luciferin-H EGE luminescence; hits give high values; 0 = fully inhibited enzyme, 1 = untreated enzyme;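 active = activation factor of at least 2 at 5 µM in the primary screen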;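 also: 0 = wells with 2.5 mM tranylcypromine and 1 = vehicle-only wells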
CYP2C9 act = activators of human CYP2C9. P11712. 96,000 tested, 1.4% active. activation factor at 5 µM. AID 1024. recombinant CYP2C9, luciferin-H conversion, luminescence; hits give high values; factor 1 = untreated enzyme, 0 = blocked;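 active = activation factor of 2 or more for CYP2C9 at a 5 µM dose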;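 also: 0 = sulfaphenazole-blocked wells and 1 = vehicle-only wells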
Target sequence (P11712 whole entry, looked up): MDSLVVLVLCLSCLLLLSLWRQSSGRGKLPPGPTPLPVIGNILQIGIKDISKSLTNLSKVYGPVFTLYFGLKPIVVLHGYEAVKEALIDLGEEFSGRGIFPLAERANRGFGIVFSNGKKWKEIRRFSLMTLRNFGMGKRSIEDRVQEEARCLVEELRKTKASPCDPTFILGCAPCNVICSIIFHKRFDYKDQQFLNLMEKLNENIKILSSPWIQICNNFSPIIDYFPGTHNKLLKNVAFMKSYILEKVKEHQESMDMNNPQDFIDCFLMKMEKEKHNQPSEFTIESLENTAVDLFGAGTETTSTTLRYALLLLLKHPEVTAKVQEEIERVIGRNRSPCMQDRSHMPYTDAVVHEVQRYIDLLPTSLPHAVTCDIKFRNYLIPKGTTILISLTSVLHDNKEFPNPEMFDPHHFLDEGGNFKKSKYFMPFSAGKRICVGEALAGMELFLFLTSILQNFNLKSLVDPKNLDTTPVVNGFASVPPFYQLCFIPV
CYP2C19 inh = blocks human cytochrome P450 2C19 | CYP2C19 Supersomes, luciferin-H EGE luminescence, 30 min | inhibition, % at 5 µM | P33261 | 96,000 tested, 21% active;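 active = CYP2C19 inhibition above a set limit at 5 µM in the primary screen, cut at about 50% in these data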;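 also: plate controls were negative control wells for no effect and 2.5 mM tranylcypromine positive control for full effect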
CYP2C9 inh = inhibitors of human CYP2C9; P11712; CYP2C9 Supersomes, luciferin-H conversion, luminescence; inhibition, % at 5 µM; 96,000 tested, 20% active; AID 777;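 active = blocking of liver enzyme CYP2C9 beyond about 50% at 5 µM, limit read from the data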
* = called active by the depositor; nt = no result given. Only some compounds are listed: those with a hit (about 22% of all), similar ones and a draw of the others.

SMILES	Measles CPE	CYP2C19 act	CYP2C9 act	CYP2C19 inh	CYP2C9 inh
N#C/C(=C(/O)CN1C(=O)c2ccccc2C1=O)c1nc2ccccc2[nH]1	2	0.8	0.5	20	51*
O=S(=O)(c1ccc2c(c1)OCCO2)N(Cc1ccc(F)cc1)Cc1nnc(-c2cccs2)o1	5	0.7	0.1	33	87*
Cc1ccc(S(=O)(=O)/N=C2/NC(=O)/C(=C/c3ccc(Br)o3)S2)cc1	25*	nt	nt	nt	nt
N#Cc1cc2c(nc1SCc1ccccc1)CCC2	12	nt	nt	nt	nt
Cc1ccc2c(c1)nnn2C1CCN(S(=O)(=O)c2ccc(C(=O)N(C)C)cc2)CC1	6	nt	nt	nt	nt
Nc1nc(SCC(=O)NC2CCCCC2)[nH]c(=O)c1-c1ccccc1	12	0.8	0.9	25	13
Cc1c(OCc2nn[nH]n2)ccc2c3c(c(=O)oc12)CCCC3	8	0.3	0.1	67*	94*
COc1ccc(OC)c(N(CC(=O)NCc2ccccn2)S(C)(=O)=O)c1	12	1	1	1	5
Cc1ccc[n+](CC(=O)/C=C2\N(C)c3ccccc3C2(C)C)c1	7	nt	nt	nt	nt
Cc1cc(C)cc(-c2nc(-c3ccncc3)no2)c1	7	0.2	0.7	83*	30
CC(C)(C)c1ccc(CSc2nnc(-c3ccccn3)n2Cc2ccco2)cc1	12	0.3	0.1	73*	93*
Cn1c(=O)[nH]c(=O)c2c1ncn2CCN1CCOCC1	0	1	1	-4	2
CN(Cc1ccccc1)c1ncnc2ccc(Br)cc12	10	0	0.2	97*	84*
NC(=O)c1ccsc1NC(=O)c1ccc(S(=O)(=O)N2CCCCC2)cc1	6	0.6	0.4	38	60*
CCCC1=C(C(=O)OCC)C(c2ccc(F)cc2)n2ncnc2N1 (stereo not drawn)	17	0.5	0.2	55*	76*
COc1ccc2nc(Nc3nc4cc5c(cc4s3)OCO5)sc2c1	6	nt	nt	nt	nt
Nn1c(SCc2ccccc2)nnc1-c1ccccn1	10	0.8	1.1	17	-13
CCOC(=O)CSc1nnc(-c2ccccc2)o1	27	nt	nt	nt	nt
CCn1c(CNC(=O)COc2ccc(C(C)C)cc2)nnc1SCC(=O)Nc1ccccc1	12	0.7	0.6	28	38
Cn1c(=O)cc(SCC(=O)N2CCOCC2)c2ccc(Cl)cc21	13	nt	nt	nt	nt
N#Cc1ccc(COC(=O)c2ccc3c(=O)[nH]c(CN4CCOCC4)nc3c2)cc1	9	1.1	1	-14	0
O=C(NCc1ccco1)c1nc2c(nnn2Cc2ccccc2Cl)c(=O)[nH]1	1	nt	nt	nt	nt
Nn1c(SCc2cn3ccsc3n2)nnc1-c1ccncc1	26	0.4	0.9	65*	8
COCCNC(=O)C(c1ccco1)N(C(=O)Cn1nnc2ccccc21)c1ccccc1C (stereo not drawn)	23	1	1	1	-2
CC(=O)Nc1ccc(NC(=O)N2CCCCC2)cc1	18	1	0.9	3	9
SMILES	Measles CPE	CYP2C19 act	CYP2C9 act	CYP2C19 inh	CYP2C9 inh
CC1CCN(C(=O)Nc2cccc(NC(=O)N3CCC(C)CC3)c2)CC1	7	0.6	0.7	36	35
COc1ccc(C)cc1NC(=O)CN(c1ccc(F)cc1)S(C)(=O)=O	18	0.7	0.3	31	65*
COc1ccc(-c2cn3c(C)c(C(=O)N4CCN(c5ccc(F)cc5)CC4)sc3n2)cc1	31	1	1	-2	-4
CCc1nccn1S(=O)(=O)c1ccc(OC)c(OC)c1	15	0.2	1.2	76*	-19
CC(=O)c1c(C)[nH]c(C(=O)OCC(=O)Nc2ccc(Cl)cc2[N+](=O)[O-])c1C	19	nt	nt	nt	nt
Cc1ccc(N2CN=C(c3ccccc3)NC2=S)cc1	4	0	0.2	99*	76*
CCOc1ccc(S(=O)(=O)N2CCN(C)CC2)c(C)c1C	7	0.7	1.3	28	-28
O=C(Nc1ccccc1Oc1ccccc1)c1cnccn1	9	0.8	0.9	24	11
CCN1C(c2ccccc2)C(C)C(=O)C(C)C1c1ccccc1 (stereo not drawn)	10	0.3	0.1	65*	88*
Cc1ccc(NC(=O)C2CCCN2C(=O)Oc2ccccc2)cc1C (stereo not drawn)	16	0.9	0.6	14	38
CCS(=O)(=O)CCSc1nc2c(cc1C#N)CCCC2	11	0.8	0.9	23	10
CN1C(=O)c2cccc(NCCCCCCN3C(=O)c4ccccc4C3=O)c2C1=O	10	0.7	0.3	32	75*
CCCNC(=O)C(Cc1ccccc1)NS(=O)(=O)c1ccc2c(c1)CCC(=O)N2 (stereo not drawn)	14	0.9	0.9	8	12
CCOC(=O)CSc1nc(N2CCOCC2)c2c(c1C#N)CC(C)(C)N(C)C2	6	0.8	0.3	22	73*
CCOC(=O)CSc1nc2c(c(=O)n(C)c(=O)n2C)n1CCCc1ccccc1	2	0.4	0.3	57*	73*
c1ccc2c(c1)nnn1c3ccccc3nc21	11	0.3	0.4	73*	62*
COc1ccc(C(C[N+](=O)[O-])c2c(-c3ccccc3)cc3ccccn23)cc1OC (stereo not drawn)	12	0.8	0.7	17	30
CC1CCCCN1S(=O)(=O)c1cccc2cccnc12 (stereo not drawn)	2	0.2	3.9*	79*	-289
Cc1cc(C#N)c(C)n1-c1cc(C(F)(F)F)ccc1N1CCOCC1	3	0	0.7	99*	26
COCCn1c(SC(C)C(=O)Nc2ncc(Cl)cc2Cl)nc2ccccc21 (stereo not drawn)	53*	0.3	0.9	68*	14
O=C(OCC(=O)N1N=C(c2ccc(Cl)cc2)CC1c1ccco1)c1ccccc1O (stereo not drawn)	1	0.8	0.1	17	88*
CCN1CCC(=NNC(=O)c2ccco2)CC1	4	1.1	1	-9	-3
O=C(COC(=O)Cc1cn2ccsc2n1)NC12CC3CC(CC(C3)C1)C2	25	0.4	0.7	59*	34
COc1ccc(NS(=O)(=O)c2cccc(N/C(=N\S(=O)(=O)c3ccccc3)c3ccc(F)cc3)c2)cc1	5	nt	nt	nt	nt
O=C(Nc1ccccc1Cl)c1ccc2c(c1)N(Cc1ccc(F)cc1)C(=O)CS2=O (stereo not drawn)	7	nt	nt	nt	nt
SMILES	Measles CPE	CYP2C19 act	CYP2C9 act	CYP2C19 inh	CYP2C9 inh
CCCCNC(=O)C1CC(c2c(Cl)cccc2Cl)=NO1 (stereo not drawn)	17	0.7	4.8*	27	-385
COc1ccc(-c2cc(C(=O)OCC(=O)Nc3ccc4c(c3)OCO4)c3ccccc3n2)cc1	26	nt	nt	nt	nt
COc1ccc(/C=C/C(=O)Nc2nc(C)cc(C)n2)cc1OC	18	0.9	1.1	14	-14
COCCN1C(=O)c2oc3ccccc3c(=O)c2C1c1ccc(C(=O)OC)cc1 (stereo not drawn)	27	1	1	-4	3
Cc1cc(C)c(C(N)=O)c(NC(=O)Nc2ccccc2Cl)n1	6	1	0.8	2	16
CC(C)Cc1cc(C(=O)N2CCN(c3ccc(F)cc3)CC2)no1	5	0.2	0.3	76*	65*
